Rows were chosen to be rich in hits. Some 2.4% of all compounds tested hit in one or more screens of this group.
POLB inh – blocks human DNA polymerase beta activity. P06746. Pol beta primer extension/strand displacement, fluorescence kinetic. Potency, µM (highest dose often 114 µM), inactives show at the top dose activity change, negative = inhibition, hits mostly inhibitors. hit rate 1.3% among 340,000. AID 485314; also: % is scaled to controls: 0 for no effect and ±100 for the full control effect
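Preincubation: enzyme (10 nM) with compound, 15 min, RT. Reaction: substrate added to 50 nM final. Reads: 0 and 10 min. Analysis: normalized, Hill fit.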
GLS inh – inhibitors of human glutaminase (GLS) | O94925 | GLS enzymatic activity, qHTS titration | Potency, µM (titrated, usually from 45.5 µM), without a hit: at the top dose activity change, negative = inhibition, usual class: inhibitors | hit rate 0.21% among 410,000 | AID 624170; also: % is scaled to controls: 0 for no effect and ±100 for the full control effect
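Two-point fluorescence kinetic (t0, 30 min RT) for hKGA; glutamate detected via glutamate oxidase–HRP–Amplex Red. Substrate: 1 mM L-glutamine solution; buffer 45 mM KH2PO4, pH 8.2.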
Pol kappa inh – DNA polymerase kappa (human) inhibition | purified Pol kappa, fluorescent DNA synthesis assay, 10 min | hit rate 0.53% among 400,000 | Q9UBT6 | Potency, µM (top dose mostly 107 µM), without a hit: at the highest dose activity, negative = inhibition, usual class: inhibitors; also: % is scaled to controls: 0 for no effect and ±100 for the full control effect
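10 nM Pol kappa was preincubated with compounds for 15 min at room temperature. Reaction started with 50 nM (final) substrate. Fluorescence read kinetically at 0 and 10 min.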
APE1 inh – APE1 (human) endonuclease inhibition; P27695; AID 2517; recombinant APE1, TAMRA/BHQ-2 abasic DNA cleavage fluorescence; Potency, µM (highest dose often 65.8 µM), without a hit: at the top dose activity change, negative = inhibition, hits mostly inhibitors; hit rate 0.35% among 350,000;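 also: plate controls were vehicle for no effect and reference inhibitor for full effect; nearly all actives have a fitted effect of over 55% in size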
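Kinetic fluorescence read (525 ex/598 em nm, three reads 60 s apart) of AP-site incision; signal = third minus first read. Enzyme 0.75 nM, dual-labelled THF duplex 50 nM, compound preincubation 15 min RT.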
Pol eta inh – DNA polymerase eta (human) inhibition; Q9Y253; recombinant Pol eta, fluorescent DNA replication assay; Potency, µM (series often up to 114 µM), inactives show at the top dose activity change, negative = inhibition, actives largely listed as inhibitors; hit rate 1.2% among 390,000; AID 588591; also: % is scaled to controls: 0 for no effect and ±100 for the full control effect
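Pol eta at 10 nM preincubated with compounds 15 min at room temperature; reaction started with fluorescent substrate (50 nM final) and read kinetically at 0 and 10 min.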
POLI inh – inhibitors of human DNA polymerase iota; Q9UNA4; Pol iota fluorescent replication assay, 10 min; hit rate 1% among 390,000; AID 588590; Potency, µM (top dose mostly 115 µM), inactives show top-dose activity, negative = inhibition, actives largely listed as inhibitors
Target sequence (Q9UNA4 whole entry, looked up): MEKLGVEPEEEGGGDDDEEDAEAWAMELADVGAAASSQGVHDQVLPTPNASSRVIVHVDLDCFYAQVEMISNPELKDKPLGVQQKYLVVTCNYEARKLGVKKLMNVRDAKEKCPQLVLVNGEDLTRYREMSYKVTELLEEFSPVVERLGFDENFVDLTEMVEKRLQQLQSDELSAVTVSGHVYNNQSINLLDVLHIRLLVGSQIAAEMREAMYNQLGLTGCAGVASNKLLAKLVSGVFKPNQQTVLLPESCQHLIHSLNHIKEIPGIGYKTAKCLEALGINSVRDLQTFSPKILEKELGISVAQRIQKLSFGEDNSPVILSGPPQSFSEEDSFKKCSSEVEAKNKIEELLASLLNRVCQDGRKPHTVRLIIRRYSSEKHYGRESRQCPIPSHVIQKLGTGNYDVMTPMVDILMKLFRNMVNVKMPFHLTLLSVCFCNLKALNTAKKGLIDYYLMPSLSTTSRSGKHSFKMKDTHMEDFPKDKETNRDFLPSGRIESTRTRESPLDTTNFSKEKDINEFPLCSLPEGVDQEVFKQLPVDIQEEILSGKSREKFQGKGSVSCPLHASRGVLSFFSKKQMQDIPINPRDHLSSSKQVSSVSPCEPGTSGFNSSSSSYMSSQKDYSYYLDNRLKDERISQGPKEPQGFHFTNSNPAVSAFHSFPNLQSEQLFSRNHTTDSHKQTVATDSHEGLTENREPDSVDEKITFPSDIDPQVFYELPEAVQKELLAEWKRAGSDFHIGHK
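Fluorescent replication assay read twice, at 0 min and 10 min after adding 50 nM (final) substrate. Enzyme (10 nM) and compounds were first incubated 15 min at room temperature; enzyme-free buffer wells were negative controls.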
An asterisk follows results filed as active; ? = inconclusive; · = not tested or not shown; [ ] = remark or other dose. Calls follow the shape of the dose curve; as a rule, active = well fitted curve in the direction sought with a large enough effect; inconclusive = small, poorly fitted or top-dose-only effect, or another doubt; inactive = no such curve, though single readings can be large; an effect the other way counts as inactive or inconclusive. Potency is read from the fitted curve at half-maximal effect.

SMILES	POLB inh	GLS inh	Pol kappa inh	APE1 inh	Pol eta inh	POLI inh
CCOC(=O)c1c(-c2ccco2)csc1NC(=O)COC(=O)c1cnc(C)cn1	·	-3%	?	-45%	25µM*	40µM*
O=C(NCCc1ccc(Cl)cc1Cl)c1ccc2nc[nH]c2c1	34%	-16%	-2%	-7%	-16%	3%
COc1ccc(Nc2ccnc3ccccc23)cc1	10%	4%	-9%	1%	-12%	4%
O=C(O)c1cccc(-n2sc3ccccc3c2=O)c1	·	8.9µM*	-7%	-7%	-15%	?
O=C(NCc1ccccc1)c1cccc(Br)n1	2%	-13%	-4%	-6%	-3%	79µM*
Cc1ccc(-c2ccc(S(=O)(=O)Nc3cccnc3)cc2)cc1	50µM*	-5%	-6%	18%	-21%	54%
COc1cc(C(=S)N2CCCCC2)ccc1O	7%	-3%	-3%[60.1 µM]	-2%	4%	56µM*
COC(=O)C1CCN(C(=O)COC(=O)c2cc(-c3ccccc3)nc3ccc(OC)cc23)CC1	·	-1%	-45%	?	40µM*	20µM*
COc1ccc(Cc2c(N)nc(C)nc2N)cc1	1%	0%	0%	-2%	-20%	38%
O=C(NC1CCCC1)c1ccc2nc(-c3ccco3)c(-c3ccco3)nc2c1	50µM*	?	22µM*	?	3.5µM*	?
O=C(N/N=C\C=C\c1ccc(Br)cc1)c1ccc2c(c1)OCO2	35µM*	-7%	-13%	-32%	-18%	?
O=c1c2cc([N+](=O)[O-])cc([N+](=O)[O-])c2[nH]n1-c1ccccc1	-8%	10%	-11%	10%	?	?
Cc1cccc2sc(N(Cc3cccnc3)C(=O)COc3ccccc3)nc12	-11%	-36%	-9%[60.1 µM]	·	-2%	-9%
Cc1cccc(OC(C)C(=O)N(Cc2cccs2)C2CCS(=O)(=O)C2)c1C (stereo unspecified)	2%	-3%	-9%	10%	-3%	18%
O=C(CSc1ncccn1)N1CCCc2ccccc21	15%	-6%	-6%	-1%	-21%	113%
c1coc(CNc2nc(-c3cccs3)cs2)c1	20µM*	?	-8%	9%	-22%	173%
Cc1cccc(OCCn2nnc3sc4c(c3c2=O)CCCC4)c1	20µM*	0%	-24%	·	·	?
CCCn1c(=O)c2sccc2n2c(CCCC(=O)NCc3ccco3)nnc12	?	-12%	?	-12%	35µM*	20µM*
O=C(N/N=C/c1ccncc1)c1ccccc1[N+](=O)[O-]	3%	1%	1%	6%	-15%	66%
COCc1nc(-c2cc(OC)c(OC)c(OC)c2)no1	-21%	3%	-6%	4%	-2%	17%
CC(C)(C)OC(=O)N1CCC(CC2CC(c3ccccc3)=NO2)(C(=O)O)CC1 (stereo unspecified)	·	3%	-15%	·	-9%	7%
C=CCn1c(SCc2c(C)noc2C)nnc1C1COc2ccccc2O1 (stereo unspecified)	6%	5%	-6%	-3%	-16%	4%
CC1(C)CC[C@]2(C(=O)O[C@@H]3OC(CO)[C@@H](O)[C@H](O)[C@H]3O)CC[C@]3(C)C(=CCC4[C@@]5(C)CC[C@H](O[C@@H]6OC(C(=O)O)[C@@H](O)[C@H](O)[C@H]6O)C(C)(C)C5CC[C@]43C)[C@@H]2C1 (stereo partly specified)	·	?	-28%	2%	?	-25%
O=C1CCCN1CCCNC(=S)Nc1ccccc1	-2%	-12%	-6%	-2%	-18%	91%
CC(c1ccccc1)N1C(=O)c2ccc(C(=O)Nc3ccccc3C(=O)O)cc2C1=O (stereo unspecified)	3%	10%	-18%	?	-24%	-18%
O=C(Cc1cccc2ccccc12)N/N=C/c1ccc(OC(=O)/C=C/c2ccco2)cc1	10µM*	16%	?	?	?	?
